Laboratory results as given in PubChem BioAssay (NCATS).
Results filed as inconclusive are left out. The source made the active and inactive calls. Unless noted, the call rests on the fitted dose curve.

Legend:
[1] = qHTS for Inhibitors of the Functional Ribonucleoprotein Complex (vRNP) of Lassa (LASV) Arenavirus: LASV Primary Screen - GLuc reporter signal (AID 1347082; calls by dose curve; tested in HEK293 reporter line; further: nearly all actives have a fitted effect of over 60% in size)
[2] = qHTS for Inhibitors of the Functional Ribonucleoprotein Complex (vRNP) of Lassa (LASV) Arenavirus: Viability assay - alamar blue signal for LASV Primary Screen (AID 1347083; calls by dose curve; tested in HEK293 reporter line; further: nearly all actives have a fitted effect of over 80% in size)
[3] = qHTS for Inhibitors of the Functional Ribonucleoprotein Complex (vRNP) of Lymphocytic Choriomeningitis Arenaviruses (LCMV): Viability assay - alamar blue signal for LCMV Primary Screen (AID 1347085; calls by dose curve; tested in HEK293 reporter line; further: nearly all actives have a fitted effect of over 80% in size)
[4] = target: Nucleoprotein (Lymphocytic choriomeningitis virus (strain Armstrong)) (UniProt P09992); assay: qHTS for Inhibitors of the Functional Ribonucleoprotein Complex (vRNP) of Lymphocytic Choriomeningitis Arenaviruses (LCMV): LCMV Primary Screen - GLuc reporter signal (AID 1347086); further: nearly all actives have a fitted effect of over 70% in size
Sequence of Nucleoprotein (Lymphocytic choriomeningitis virus (strain Armstrong)) (P09992 whole entry, looked up): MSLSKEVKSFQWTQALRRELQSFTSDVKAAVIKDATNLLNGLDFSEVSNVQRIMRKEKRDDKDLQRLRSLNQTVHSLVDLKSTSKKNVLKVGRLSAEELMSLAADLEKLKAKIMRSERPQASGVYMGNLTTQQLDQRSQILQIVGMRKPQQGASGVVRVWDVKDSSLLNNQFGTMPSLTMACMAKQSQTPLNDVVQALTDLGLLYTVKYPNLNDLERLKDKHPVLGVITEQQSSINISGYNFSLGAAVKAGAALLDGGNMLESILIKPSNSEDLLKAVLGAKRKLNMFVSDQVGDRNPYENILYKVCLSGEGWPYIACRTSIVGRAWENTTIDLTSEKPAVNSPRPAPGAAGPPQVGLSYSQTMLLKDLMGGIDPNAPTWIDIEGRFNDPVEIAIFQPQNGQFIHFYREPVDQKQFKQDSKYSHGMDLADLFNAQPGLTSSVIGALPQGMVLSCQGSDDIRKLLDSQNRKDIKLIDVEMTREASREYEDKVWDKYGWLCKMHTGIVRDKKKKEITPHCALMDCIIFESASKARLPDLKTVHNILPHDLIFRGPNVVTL

Measured: Potency
Further: series mostly up to about 57 µM.

CC(=O)OC[C@H]1O[C@@](COC(C)=O)(O[C@H]2O[C@H](COC(C)=O)[C@@H](OC(C)=O)[C@H](OC(C)=O)[C@H]2OC(C)=O)[C@@H](OC(C)=O)[C@@H]1OC(C)=O
inactive: all assays above

NS(=O)(=O)c1cc2c(cc1Cl)NC(CSCc1ccccc1)=NS2(=O)=O
inactive: all assays above

COc1ccc2nc(NC(=O)Nc3ccccc3)sc2c1
inactive: all assays above

COC(=O)[C@@H](N)Cc1ccc(O)c(O)c1
inactive: all assays above

CCOC(=O)COc1ccc2c(C)c(CCN(CC)CC)c(=O)oc2c1Cl
inactive: all assays above

O=C(NCC1CN(c2ccc(N3CCOCC3=O)cc2)C(=O)O1)c1ccc(Cl)s1 (centres undefined)
inactive: all assays above

O=C(c1cc(O)c(O)c(O)c1)c1ccc(O)c(O)c1O
inactive: all assays above

CCNC(=O)NCCCOc1cccc(CN2CCCCC2)c1
inactive: all assays above

CC(C)N=C(N)/N=C(\N)Nc1ccc(Cl)cc1
inactive: all assays above

O=C(O)c1cn(-c2ccc(F)cc2)c2cc(N3CCNCC3)c(F)cc2c1=O
inactive: all assays above

CC(=O)OCC1=C(C(=O)O)N2C(=O)[C@@H](NC(=O)CSc3ccncc3)[C@H]2SC1
inactive: all assays above

CNC(=O)CN(CCN(CCN(CC(=O)[O-])CC(=O)NC)CC(=O)[O-])CC(=O)[O-].O.[Gd+3]
inactive: all assays above

O=C(O)Cc1ccc(CCNS(=O)(=O)c2ccc(Cl)cc2)cc1
inactive: all assays above

OC1C(O)C(O)C(O)C(O)C1O (centres undefined)
inactive: all assays above

Cc1ccc(Cl)c(OCC(O)CNC(C)(C)C)c1 (centres undefined)
inactive: all assays above

OCC(O)CN1CCN(c2ccccc2)CC1 (centres undefined)
inactive: all assays above

C#Cc1ccc(-c2ccccc2F)cc1
inactive: all assays above

CCCCCCCCOc1ccccc1C(=O)Nc1ccc(C(=O)OCC[N+](C)(CC)CC)cc1
inactive: all assays above

CC1(c2ccccc2)OC(C(=O)O)=CC1=O (centres undefined)
inactive: all assays above

CN(C(=O)CCCOc1ccc2[nH]c(=O)ccc2c1)C1CCCCC1
inactive: all assays above

CCc1cccc2c3c([nH]c12)C(CC)(CC(=O)O)OCC3 (centres undefined)
inactive: all assays above

CCCOC(=O)c1ccc(N)cc1
inactive: all assays above

Oc1ccc(/C=C/c2cc(O)cc(O)c2)cc1
inactive: all assays above

C/C(=C(/OCCOc1ccc(Cl)cc1)c1ccc(Cl)cc1Cl)n1ccnc1
inactive: all assays above

O=C1Cc2cc(Cl)ccc2N1
inactive: all assays above

Cc1cc(C)c(/C=C2\C(=O)Nc3ccccc32)[nH]1
inactive: all assays above

C[C@H]1COc2c(C3(N)CC3)c(F)cc3c(=O)c(C(=O)O)cn1c23
inactive: all assays above

CCOC(=O)NNc1nncc2ccccc12
inactive: all assays above

CC(C)(C)c1nnc(NS(=O)(=O)c2ccc(N)cc2)s1
inactive: all assays above

Nc1cc(C(F)(F)F)ccc1S
inactive: all assays above

NS(=O)(=O)c1cc(C(=O)O)c(NCc2ccco2)cc1Cl
inactive: all assays above

O=C(Nc1ccc(C(=O)O)c(O)c1)c1ccccc1
inactive: all assays above

CCN(CC)C(=O)C1CN2CCc3cc(OC)c(OC)cc3C2CC1OC(C)=O (centres undefined)
inactive: all assays above

C#CCN(C)Cc1ccccc1
inactive: all assays above

CC1(C)[C@@H](OC(=O)CCC(=O)O)CC[C@]2(C)[C@H]3C(=O)C=C4[C@@H]5C[C@@](C)(C(=O)O)CC[C@]5(C)CC[C@@]4(C)[C@]3(C)CC[C@@H]12
inactive: all assays above

CCCCCCCCCCCC[N+](C)(C)Cc1ccccc1
inactive: all assays above

CCN1CCN(c2cc(-c3ccc(F)cc3)c3c(n2)CCCCCC3)CC1
inactive: all assays above

CC(C(=O)O)c1ccc2c(c1)Cc1cccnc1O2 (centres undefined)
inactive: all assays above

C[C@H]1[C@H]2CC[C@H]3[C@@H]4CC=C5C[C@@H](N(C)C)CC[C@]5(C)[C@H]4CC[C@]23CN1C
inactive: all assays above

CC(=O)[C@H]1CC[C@H]2[C@@H]3CC=C4C[C@@H](O)CC[C@]4(C)[C@H]3CC[C@]12C
inactive: all assays above

CN(C)CCOC(c1ccccc1)c1ccc(Br)cc1 (centres undefined)
inactive: all assays above

CCOC(=O)c1cccc(N)c1
inactive: all assays above

NS(=O)(=O)c1cc2c(cc1Cl)CN(C1CCCCC1)C2=O
inactive: all assays above

CNC(=O)c1c(I)c(NC(=O)CCCCC(=O)Nc2c(I)c(C(=O)O)c(I)c(C(=O)NC)c2I)c(I)c(C(=O)O)c1I
inactive: all assays above

CC(C)=CCC/C(C)=C/CC/C(C)=C/C(=O)OCC(=O)[C@@]1(O)CC[C@H]2[C@@H]3CCC4=CC(=O)C=C[C@]4(C)[C@H]3[C@@H](O)C[C@@]21C
inactive: all assays above

COc1ccc2c(c1OC)C(=O)O[C@@H]2[C@H]1c2c(cc3c(c2OC)OCO3)CCN1C
inactive: all assays above

COc1ccnc2c1CCCCC2S(=O)c1nc2ccccc2[nH]1 (centres undefined)
inactive: all assays above

CC1(C)CCC(C)(C)c2cc(NC(=O)c3ccc(C(=O)O)cc3)ccc21
inactive: all assays above

COC(=O)C1=C(C)NC(C)=C(C(=O)OCCN2CCN(C(c3ccccc3)c3ccccc3)CC2)C1c1cccc([N+](=O)[O-])c1 (centres undefined)
inactive: all assays above

CCN(CC)CCSC(=O)C(c1ccccc1)c1ccccc1
inactive: all assays above

CC(=O)OCC(=O)[C@@]1(O)CCC2C3CCC4=CC(=O)CC[C@]4(C)C3[C@@H](O)C[C@@]21C (some centres undefined)
inactive: all assays above

CCC(CN)=C(c1ccccc1)c1ccccc1
inactive: all assays above

O=C(Nc1ccc([N+](=O)[O-])cc1)Nc1ccc([N+](=O)[O-])cc1
inactive: all assays above

C=CCOc1ccccc1OCC(O)CNC(C)C (centres undefined)
inactive: all assays above

CCOC(=O)C1=C[C@]2(CC)CCCN3CCc4c(n1c1ccccc41)[C@@H]32
inactive: all assays above

CC(C)CCCC(C)N (centres undefined)
inactive: all assays above

CC(=O)O[C@H]1C[C@@H]2CC[C@@H]3[C@H](CC[C@@]4(C)[C@H]3C[C@H]([N+]3(C)CCCCC3)[C@@H]4OC(C)=O)[C@@]2(C)C[C@@H]1N1CCCCC1
inactive: all assays above

CN(C)[C@@H](CCOc1cccc2ccccc12)c1ccccc1
inactive: all assays above

COc1ccc(CN(CCN(C)C)c2ccccn2)cc1
inactive: all assays above

Clc1ccc2c(c1)CCc1cccnc1C2=C1CCNCC1
inactive: all assays above

CCOc1ccccc1O[C@H](c1ccccc1)[C@H]1CNCCO1
inactive: all assays above

Oc1ccc(C(O)CNCCCCCCNCC(O)c2ccc(O)c(O)c2)cc1O (centres undefined)
inactive: all assays above

C[C@]12CC[C@H]3[C@@H](CCC4=CC(=O)CC[C@@]43C)[C@@H]1CC[C@@H]2C(=O)CO
inactive: all assays above

CN(C)CCCN1c2ccccc2Sc2ccc(C(F)(F)F)cc21
inactive: all assays above

Cc1cc(C(C)(C)C)c(O)c(C)c1CC1=NCCN1
inactive: all assays above

NC[C@H]1O[C@H](O[C@H]2[C@H](O)[C@@H](O[C@H]3O[C@H](CO)[C@@H](O)[C@H](N)[C@H]3O)[C@H](N)C[C@@H]2N)[C@H](N)[C@@H](O)[C@@H]1O
inactive: all assays above

Clc1ccccc1-c1nc(-c2ccncc2)no1
inactive: all assays above

CCN(CC)CCOc1ccc(Cc2ccccc2)cc1
inactive: all assays above

CN(C)CC/C=C1\c2ccccc2Sc2ccc(Cl)cc21
inactive: [1] | [3] | [4]

CN(C)CCCOc1nn(Cc2ccccc2)c2ccccc12
inactive: [1] | [2] | [4]

COc1cc(N)c(Cl)cc1C(=O)NC1CCN(Cc2ccccc2)CC1
inactive: [1] | [3] | [4]

CN(C)CCN(Cc1ccc(Cl)cc1)c1ccccn1
inactive: [1] | [3] | [4]
